Source: PubChem
Efflux pump inh: inhibitors of Candida efflux pumps in yeast, primary screen, S. cerevisiae, Nile Red, multiplex; S. cerevisiae Candida pump triplex; inhibition, % at 10 µM; hit rate 0.44% among 330,000;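 active means plate passing quality check with inhibition over a set limit, or well fluorescence over plate mean plus 4 SD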;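 further: Nile Red retained in pooled yeast measured as flow cytometry median fluorescence; 0% = buffer negative control and 100% = Enniatin B positive control; higher means more Nile Red kept so more efflux inhibition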
ALR inh: inhibitors of human ALR sulfhydryl oxidase, primary screen, biochemical, H2O2 detection, HRP-luminol luminescence, single point; FAD-linked sulfhydryl oxidase ALR (Homo sapiens), P55789; purified ALR, DTT oxidation; inhibition, % (test concentration not listed); hit rate 3.8% among 290,000;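 active means mean replicate inhibition above about 79%, with every replicate also reaching it, limit read from the data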
AHR act: AHR activators, primary screen, cell-based, luminescence, luciferase reporter, human. Aryl hydrocarbon receptor (Homo sapiens), P35869. AHR-responsive luciferase reporter cells. activation, % at 5 µM. hit rate 2.5% among 320,000. AID 2796, 2010; in the data active means activation above about 47%;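 further: 0% = vehicle wells and 100% = reference agonist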
Mot1-301 SUMO: yeast Mot1-301 growth rescue at high temperature, primary screen, SUMOylation pathway inhibitor project, S. cerevisiae, ATP luminescence, 38.5C | S. cerevisiae Mot1-301 growth rescue; percent above DMSO median, 100 means doubled | hit rate 1% among 320,000 | growth rescue, % at 18.8 µM;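 active means every valid replicate shows activation above 250% relative to neutral control wells; inactive means the rest, any valid replicate at or below 250%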;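 further: OY570 slx delta 5 strain wells were the positive control but not used for scaling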
VLA-4 inh: inhibition in human VLA-4 binding assay, primary screen, VLA-4 allosteric modulator project, MLPCN library, flow cytometry, VLA-4 expressing cells; Integrin alpha-4 (Homo sapiens), P13612; ligand binding flow cytometry; inhibition, % (about 7 µM as worked out from the volumes in the protocol); hit rate 0.2% among 330,000; in the data active means inhibition above about 50%
Bfl-1 A1 inh: caspase 3/7 activation in MEF A1-2A-BIM cells, primary screen, A1 inhibitor project, cell-based, luminescence, HTS | Caspase-Glo 3/7 luminescence, 3 h; percent of clofoctol response, vehicle zero | caspase activation, % (no concentration beside the values) | hit rate 0.066% among 330,000;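 active means over half of replicate activation scores above 10%, or exactly half above 10 with the replicate mean above 10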
AHR act cf: AHR activators, confirmation, cell-based, luminescence, luciferase reporter, human. activation, % at 9 µM. shares compounds with AHR act. human cells, AHR-responsive luciferase reporter. AID 2845, 2010. hit rate 87% among 2,300; in the data active means activation above about 49%;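 further: HepG2 hepatoma cells carrying a DRE-driven firefly luciferase reporter; 0% = vehicle wells and 100% = reference agonist wells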
PXR counter: human PXR activators, counter-screen for AHR activator project, cell-based, luciferase luminescence. shares compounds with AHR act. cell-based PXR reporter. activation, % at 11.6 µM. hit rate 88% among 2,300. AID 434939, 2010; in the data active means activation above about 11%;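 further: human hepatoma DPX-2 cells expressing full-length human PXR; 0% = DMSO and 100% = reference agonist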
Active calls of the source: *. Most compounds without a hit are left out; they make up all but 7.2% or so of the library.

Cc1ccc(NC(=O)c2cccs2)cc1 was read as Efflux pump inh 0, ALR inh -4, AHR act 3, Mot1-301 SUMO 6, VLA-4 inh -2 and Bfl-1 A1 inh -4.
Screening O=C(Cc1c[nH]c2ccccc12)Nc1nnc(C2CC2)s1 returned Efflux pump inh 0, ALR inh -7, AHR act 91*, Mot1-301 SUMO -12, VLA-4 inh 21, Bfl-1 A1 inh 0, AHR act cf 90* and PXR counter 20*.
`O=C(N=C1c2ccccc2CN1c1ccc(F)c(Cl)c1)c1cccnc1Cl` gave Efflux pump inh 0, ALR inh 2, AHR act 123*, Mot1-301 SUMO 299, VLA-4 inh 4, Bfl-1 A1 inh -7, AHR act cf 113* and PXR counter 158*.
`COc1cccc(N/C(N)=N/c2nc(C(F)(F)F)cc(=O)[nH]2)c1` gave Efflux pump inh 1, AHR act 12, Mot1-301 SUMO 14, VLA-4 inh 0 and Bfl-1 A1 inh 0.
For O=[N+]([O-])c1ccc(Cl)cc1CNc1ccc(F)c(F)c1 the results were Efflux pump inh 0, ALR inh 45, AHR act 106*, Mot1-301 SUMO -4, VLA-4 inh 15, Bfl-1 A1 inh 1, AHR act cf 80* and PXR counter 20*.
`Cn1nc(-c2ccc(Cl)cc2)c2cc(C(=O)N3CCN(c4ccccn4)CC3)sc21` gave Efflux pump inh 1, ALR inh -29, AHR act 106*, Mot1-301 SUMO -19, VLA-4 inh 25, Bfl-1 A1 inh 0, AHR act cf 71* and PXR counter 45*.
Cc1c(C(=O)N2CCC3(CC2)CC(=O)c2ccccc2O3)cccc1[N+](=O)[O-] was read as Efflux pump inh 0, ALR inh -2, AHR act 2, Mot1-301 SUMO -7, VLA-4 inh 4 and Bfl-1 A1 inh 0.
`Nc1c(Cl)cc(C2=NCCn3nc4cc([N+](=O)[O-])ccc4c32)cc1Cl` gave Efflux pump inh 0, ALR inh -9, AHR act 118*, Mot1-301 SUMO 23, VLA-4 inh -5, Bfl-1 A1 inh 0, AHR act cf 104* and PXR counter 54*.
`O=C(N/N=C/c1c[nH]c2c1ccc1ccccc12)c1ccc([N+](=O)[O-])cc1` gave Efflux pump inh 0, ALR inh -8, AHR act 105*, Mot1-301 SUMO -4, VLA-4 inh 6, Bfl-1 A1 inh 0, AHR act cf 79* and PXR counter 11*.
O=C(COC(=O)c1ccc(S(=O)(=O)N2CCCC2)cc1)Nc1cccc(F)c1 was read as Efflux pump inh 0, ALR inh -2, AHR act 0, Mot1-301 SUMO 19, VLA-4 inh 9 and Bfl-1 A1 inh 1.
CN(C)C=Nc1ccc2nn(-c3ccccc3)nc2c1 was read as Efflux pump inh 0, ALR inh -11, AHR act 109*, Mot1-301 SUMO -3, VLA-4 inh 25, Bfl-1 A1 inh -11, AHR act cf 117* and PXR counter 17*.
Screening CSc1ccccc1NC(=O)CN(C)CC(=O)Nc1ccc(Cl)cc1F returned Efflux pump inh 0, ALR inh -14, AHR act 1, Mot1-301 SUMO 5, VLA-4 inh -5 and Bfl-1 A1 inh 1.
`c1csc(C2CCCN2c2nc3nonc3nc2NC2CC2)n1` (centres undefined) gave Efflux pump inh 0, ALR inh -15, AHR act 0, Mot1-301 SUMO -21, VLA-4 inh -7 and Bfl-1 A1 inh -1.
`COc1cccc(OC)c1C(=O)NC(=S)Nc1ccc2c(c1)C(=O)N(C)C2=O` gave Efflux pump inh 0, ALR inh 7, AHR act 1, Mot1-301 SUMO 16, VLA-4 inh 28 and Bfl-1 A1 inh 1.
Screening CN(C)CCNC(=O)c1sc2nc(-c3ccccc3)cc(C(F)(F)F)c2c1N returned Efflux pump inh 0, ALR inh -4, AHR act 91*, Mot1-301 SUMO 15, VLA-4 inh -97, Bfl-1 A1 inh 0, AHR act cf 100* and PXR counter 11*.
For O=C(/C=C/c1ccc(Br)o1)NC(c1ccccc1)c1ccccc1 the results were Efflux pump inh 0, ALR inh 2, AHR act 3, Mot1-301 SUMO 2, VLA-4 inh 10 and Bfl-1 A1 inh -1.
For CC(=O)Cc1cc(O)c2ccccc2c1OC(=O)c1ccccc1 the results were Efflux pump inh 0, ALR inh -11, AHR act 93*, Mot1-301 SUMO -10, VLA-4 inh 9, Bfl-1 A1 inh 1, AHR act cf 98* and PXR counter 16*.
For COc1ccc(Nc2nnc(SCc3cc([N+](=O)[O-])cc4c3OCOC4)s2)cc1 the results were Efflux pump inh 0, ALR inh -7, AHR act 4, Mot1-301 SUMO -14, VLA-4 inh 6 and Bfl-1 A1 inh 0.
Screening Cc1c(C(=O)NCc2ccccc2CN2CCCC2)oc2ccc(F)cc12 returned Efflux pump inh 0, ALR inh -4, AHR act 124*, Mot1-301 SUMO 5, VLA-4 inh 6, Bfl-1 A1 inh 0, AHR act cf 112* and PXR counter 76*.
For Cc1ccc(NC(=O)c2ccsc2)cc1NS(C)(=O)=O the results were Efflux pump inh 0, ALR inh -3, AHR act 84*, Mot1-301 SUMO 0, VLA-4 inh -7, Bfl-1 A1 inh 0, AHR act cf 95* and PXR counter 33*.
For COc1cc2ncnc(Nc3ccc4c(c3)OCO4)c2cc1OC the results were Efflux pump inh 0, ALR inh 10, AHR act 104*, Mot1-301 SUMO -11, VLA-4 inh 1, Bfl-1 A1 inh 0, AHR act cf 101* and PXR counter 25*.
For CC(=O)c1ccc(NC(=O)C2CCCN(S(=O)(=O)c3c(C)[nH]c(=O)[nH]c3=O)C2)cc1 (centres undefined) the results were Efflux pump inh 0, ALR inh -1, AHR act -1, Mot1-301 SUMO -18, VLA-4 inh 21 and Bfl-1 A1 inh 0.
For CC1O[C@@H](O[C@H](C)CC/C=C/C(=O)O)C(O)C[C@H]1O (some centres undefined) the results were Efflux pump inh 0, ALR inh 3, AHR act 1, Mot1-301 SUMO -7, VLA-4 inh -2 and Bfl-1 A1 inh 0.
For O=C(NCC1OCCCN1S(=O)(=O)c1cc(F)ccc1F)C(=O)NC1CCCC1 (centres undefined) the results were Efflux pump inh 0, ALR inh -1, AHR act -2, Mot1-301 SUMO -3, VLA-4 inh 7 and Bfl-1 A1 inh -1.
